In the supplement of paper PMC6607015:
Structures can show the parent of a compound that is named as a salt.

Key:
Conditions in all cases: compound concentration in added solution (µM; 5 µl added to 20 µl cells): 10; 18 h
A431 [1] = experiment: LBPA endosome anti-LBPA integrated intensity (sum per cell), Z-score; higher = more LBPA staining
In short: (§1)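 Per-cell integrated LBPA or filipin intensity, whole-cell or within LBPA endosomes, is expressed as Z-scores normalised in AcuityXpress. HeLa MZ or A431 cells, 3,500 per well in 20 µl, sat on 5 µl of 10 µM compound solution in duplicate 384-well imaging plates for 18 h. They were then fixed in 4% PFA, stained, imaged in four 20× fields per well and segmented using MetaXpress.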

HeLa MZ [2] = experiment: as above
In short: as §1

A431 [3] = experiment: whole-cell filipin (free cholesterol) integrated intensity, Z-score; higher = more cholesterol staining
In short: as §1

HeLa MZ [4] = experiment: as above
In short: as §1

A431 [5] = experiment: filipin (cholesterol) integrated intensity within LBPA endosomes, Z-score; higher = more cholesterol in LBPA endosomes
In short: as §1

HeLa MZ [6] = experiment: as above
In short: as §1

SMILES | LBPA endosome anti-LBPA integrated intensity (z-score) (A431 [1]) | LBPA endosome anti-LBPA integrated intensity (z-score) (HeLa MZ [2]) | whole-cell filipin (z-score) (A431 [3]) | whole-cell filipin (z-score) (HeLa MZ [4]) | filipin (z-score) (A431 [5]) | filipin (z-score) (HeLa MZ [6])
COC(=O)[C@@H]1[C@H]2C[C@H]3c4[nH]c5ccccc5c4CCN3C[C@@H]2CC[C@@H]1O [Yohimbine hydrochloride] | -0.468 | -0.264 | -0.685 | -0.575 | -0.434 | -0.333
CCCCc1nc(Cl)c(CO)n1Cc1ccc(-c2ccccc2-c2nnn[nH]2)cc1 [Losartan] | -0.107 | -0.132 | 0.421 | -0.132 | -0.313 | -0.537
C[C@@H]1CN(c2c(F)c(N)c3c(=O)c(C(=O)O)cn(C4CC4)c3c2F)C[C@H](C)N1 [Sparfloxacin] | -0.202 | 0.876 | 0.309 | 0.295 | -0.322 | -0.143
CNNCc1ccc(C(=O)NC(C)C)cc1 [Procarbazine hydrochloride] | -0.593 | -1.08 | -0.286 | -0.325 | -0.487 | -0.664
COc1ccc2cc([C@@H](C)C(=O)O)ccc2c1 [(R) -Naproxen sodium salt] | -0.646 | -1.68 | -0.677 | -0.633 | -0.535 | -0.58
CC(=O)CCCCn1c(=O)c2c(ncn2C)n(C)c1=O [Pentoxifylline] | -0.527 | -0.115 | -0.786 | -0.278 | -0.513 | -0.514
C#CCN(C)Cc1ccccc1 [Pargyline hydrochloride] | -0.443 | -0.371 | -0.77 | -0.65 | -0.469 | -0.441
C#C[C@]1(O)CC[C@H]2[C@@H]3CCC4=C(CCC(=O)C4)[C@H]3CC[C@@]21C [Norethynodrel] | -0.487 | -0.658 | -0.784 | -0.871 | -0.48 | -0.512
CN1CCOC(c2ccccc2)c2ccccc2C1 (stereo not given) [Nefopam hydrochloride] | -0.544 | -0.0559 | -0.752 | -0.617 | -0.509 | -0.197
Clc1ccc2c(c1)C(N1CCNCC1)=Nc1ccccc1O2 [Amoxapine] | 3.32 | 0.828 | 0.789 | -0.797 | 2.56 | 1.55
CCN(CC)CC#CCOC(=O)C(O)(c1ccccc1)C1CCCCC1 (stereo not given) [Oxybutynin chloride] | 0.579 | 1.7 | 0.833 | 0.613 | 0.892 | 1.15
N=C(N)NC(=O)Cc1c(Cl)cccc1Cl [Guanfacine hydrochloride] | -0.503 | 0.0887 | -0.556 | 0.368 | -0.462 | 0.00861
CC(CNC1CCCCC1)OC(=O)c1ccccc1 (stereo not given) [Hexylcaine hydrochloride] | -0.125 | -0.0338 | -0.478 | -0.747 | -0.345 | -0.436
CN1C(=O)OC(C)(C)C1=O [Trimethadione] | -0.446 | -0.0741 | -0.388 | -0.0387 | -0.476 | -0.496
Cc1ncc([N+](=O)[O-])n1CC(C)O (stereo not given) [Secnidazole] | -0.291 | -0.288 | -0.203 | -0.327 | -0.374 | -0.579
CN(C)CCC(c1ccccc1)c1ccccn1 (stereo not given) [Pheniramine maleate] | -0.513 | 0.0628 | -0.745 | -0.51 | -0.53 | -0.436
CC(C(=O)O)c1cccc(Oc2ccccc2)c1 (stereo not given) [Fenoprofen calcium salt dihydrate] | -0.519 | -0.608 | -0.389 | -0.428 | -0.476 | -0.491
N=C(N)NCc1cccc(I)c1 [Iobenguane sulfate] | -0.605 | -1.1 | -0.881 | -0.23 | -0.54 | -0.449
CC[C@H]1OC(=O)[C@H](C)[C@@H](O[C@H]2C[C@@](C)(OC)[C@@H](O)[C@H](C)O2)[C@H](C)[C@@H](O[C@@H]2O[C@H](C)C[C@H](N(C)C)[C@H]2O)[C@](C)(O)C[C@@H](C)CN(C)[C@H](C)[C@@H](O)[C@]1(C)O [Azithromycin] | 4.39 | 1.79 | 0.331 | 0.115 | 1.25 | 1.45
CN(C)CCCN1c2ccccc2Sc2ccc(Cl)cc21 [Chlorpromazine hydrochloride] | 3.29 | 1.39 | 0.659 | 0.0307 | 2.35 | 1.67
CC1(C)S[C@@H]2[C@H](NC(=O)[C@H](NC(=O)N3CCNC3=O)c3ccccc3)C(=O)N2[C@H]1C(=O)O [Azlocillin sodium salt] | -0.496 | -0.655 | -0.388 | -0.517 | -0.464 | -0.493
CC(C)(CO)C(O)C(=O)NCCCO (stereo not given) [Panthenol (D)] | -0.558 | -0.28 | -0.953 | -0.974 | -0.509 | -0.649
Cn1nnc2c(C(N)=O)ncn2c1=O [Temozolomide] | -0.384 | 0.224 | -0.454 | 0.0676 | -0.437 | -0.627

SMILES | LBPA endosome anti-LBPA integrated intensity (z-score) (A431 [1]) | LBPA endosome anti-LBPA integrated intensity (z-score) (HeLa MZ [2]) | whole-cell filipin (z-score) (A431 [3]) | whole-cell filipin (z-score) (HeLa MZ [4]) | filipin (z-score) (A431 [5]) | filipin (z-score) (HeLa MZ [6])
C[C@]12C=CC(=O)C=C1CC[C@@H]1[C@@H]2[C@@H](O)C[C@@]2(C)[C@H]1CC[C@]2(O)C(=O)CO [Prednisolone] | -0.285 | -0.493 | -0.674 | -0.403 | -0.432 | -0.544
CC1=C(C(=O)O)N2C(=O)[C@@H](NC(=O)[C@H](N)c3ccc(O)cc3)[C@H]2SC1 [Cefadroxil] | -0.651 | -1.02 | -0.697 | -0.675 | -0.507 | -0.626
Nc1nc2ccc(OC(F)(F)F)cc2s1 [Riluzole hydrochloride] | -0.418 | -0.758 | -0.48 | -0.459 | -0.501 | -0.474
CCOC(=O)[C@@](C)(N)Cc1ccc(O)c(O)c1 [Methyldopate hydrochloride] | -0.346 | -0.632 | -0.323 | -0.577 | -0.327 | -0.42
CC(=O)c1ccc2c(c1)N(CCCN(C)C)c1ccccc1S2 [Acetopromazine maleate salt] | 1.92 | 2.14 | 0.736 | -0.149 | 1.18 | 1.7
Nc1ccn([C@@H]2CS[C@H](CO)O2)c(=O)n1 [Lamivudine] | -0.481 | -0.745 | -0.233 | -0.14 | -0.498 | -0.564
CN(C)CCCO[C@@H]1[C@H]2OC(C)(C)O[C@H]2O[C@@H]1[C@H](O)CO [Amiprilose hydrochloride] | -0.365 | -0.384 | -0.0258 | -0.369 | -0.415 | -0.492
CCN(CC)CCNC(=O)COc1ccc(OC)cc1 [Mefexamide hydrochloride] | -0.352 | 0.346 | -0.627 | -0.811 | -0.519 | -0.36
Nc1cc(N2CCCCC2)nc(N)[n+]1[O-] [Minoxidil] | -0.316 | -0.257 | -0.274 | 0.345 | -0.426 | -0.263
CC(C)(C)NC[C@H](O)COc1cccc2c1CCCC2=O [(-) -Levobunolol hydrochloride] | -0.264 | 1.1 | -0.125 | -0.19 | -0.327 | 0.118
Nc1nc(=S)c2ncn([C@@H]3O[C@H](CO)[C@@H](O)[C@H]3O)c2[nH]1 [Thioguanosine] | -0.355 | 1.49 | -1.06 | -0.863 | -0.656 | -0.626
CCOc1ccc(NC(C)=O)cc1 [Phenacetin] | -0.594 | -0.322 | -0.814 | -0.392 | -0.555 | -0.582
COc1ccc(CC2c3cc(OC)c(OC)cc3CC[N+]2(C)CCC(=O)OCCCCCOC(=O)CC[N+]2(C)CCc3cc(OC)c(OC)cc3C2Cc2ccc(OC)c(OC)c2)cc1OC (stereo not given) [Atracurium besylate] | -0.229 | -0.154 | -0.0896 | -0.584 | -0.0589 | 0.0777
Clc1cnccn1 [2-Chloropyrazine] | -0.346 | -0.401 | 0.139 | -0.365 | -0.401 | -0.492
Cn1c(=O)c2[nH]cnc2n(C)c1=O [Aminophylline] | -0.25 | 0.505 | -0.204 | 0.324 | -0.281 | -0.178
O=C(O)c1ccccc1Nc1cccc(C(F)(F)F)c1 [Flufenamic acid] | -0.586 | -0.521 | -0.734 | -0.685 | -0.54 | -0.632
Clc1ccc2nsnc2c1NC1=NCCN1 [Tizanidine HCl] | -0.331 | 0.552 | -0.333 | -0.51 | -0.548 | -0.219
C#C[C@]1(O)CC[C@H]2[C@@H]3[C@H](C)CC4=C(CCC(=O)C4)[C@H]3CC[C@@]21C [Tibolone] | -0.522 | -0.57 | -0.775 | -0.295 | -0.476 | -0.561
CC[C@H](c1ccc(O)cc1)[C@@H](CC)c1ccc(O)cc1 [Hexestrol] | -0.48 | -0.198 | -0.492 | -0.508 | -0.435 | -0.383
CN(C)CCOC(c1ccccc1)c1ccccc1 [Diphenhydramine hydrochloride] | -0.431 | -0.0117 | -0.136 | -0.63 | -0.485 | -0.0904
COCCCOc1ccnc(C[S+]([O-])c2nc3ccccc3[nH]2)c1C (stereo not given) [Rabeprazole Sodium salt] | -0.587 | -0.545 | 0.0453 | 1.99 | -0.44 | -0.189
CC1(C)O[C@@H]2C[C@H]3[C@@H]4C[C@H](F)C5=CC(=O)C=C[C@]5(C)[C@@]4(F)[C@@H](O)C[C@]3(C)[C@]2(C(=O)CO)O1 [Fluocinolone acetonide] | -0.172 | -0.371 | 0.258 | 0.13 | -0.163 | -0.367
